Screens as filed in PubChem BioAssay.
Methyltransferases: Primary Screen for Target Class Profiling of Small Molecule Inhibitors of Methyltransferases; 25,000 compounds, 3.9% hits; calls only at 40 µM; purified enzyme, MTase-Glo SAH luminescence; stronger effect = lower value; call rule not given here
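Each enzyme was reacted with SAM and its substrate, with compounds tested once at 40 uM; SAH formed was read by MTase-Glo luminescence.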
* = called active by the depositor; i = inactive; + = active, no number; ! = not confirmed by another sample. The sample as a whole holds a higher share of hits than the screen did. On the % scale 0 is the no-effect control and ±100 the full control effect.

SMILES | Methyltransferases
Cn1nnc(-c2ccc(-c3ccc(N4C[C@H](CO)OC4=O)cc3F)cn2)n1 | i
COc1cc(C(=O)O)ccc1OC1OC(CO)C(O)C(O)C1O (configuration not stated) | i
COc1cc2c(cc1CN1CCC3(CCCNC3)C1)OCCCO2 (configuration not stated) | i
CC(C)c1cc(-c2n[nH]c(=O)n2-c2ccc3c(ccn3C)c2)c(O)cc1O | +
CCOC(=O)CNC(=O)C1(C)Cn2nc(C(=O)OCC)cc2C(=O)N1c1ccc(Cl)cc1 (configuration not stated) | i
CC1CCCCC1NC(=O)C1(C)Cn2c(cc3occc32)C(=O)N1Cc1ccccc1Cl (configuration not stated) | i
CC(=O)Nc1ccc(N2C(=O)c3ccc(-c4ccco4)n3CC2(C)C(=O)NCc2ccc(Cl)cc2)cc1 (configuration not stated) | i
CC[C@H](C)NC(=O)c1sc(=S)n2c1[nH]c(=O)c1cc(Cl)ccc12 | +
CC(=O)c1c(C)c2cnc(Nc3ccc(N4CCNCC4)cn3)nc2n(C2CCCC2)c1=O | i
CC1(C(=O)NC2CCCCCCC2)Cn2c(cc3occc32)C(=O)N1CC1CCCO1 (configuration not stated) | i
CC(C)CCNC(=O)C1(C)Cn2nc(C(=O)NCCCN3CCCC3)cc2C(=O)N1C (configuration not stated) | i
Cc1cc(F)ccc1-c1[nH]nc2ncc(-c3ccnn3C)nc12 | i
C=C1C(=O)O[C@H]2C1CCC(C)=C1C(=O)C=C(C)[C@@]12O (some centres not stated) | i
C=CCn1c(=O)c2ccc(C(=O)NC(C)C)cc2n2c(=O)n(CC(=O)Nc3ccc(C)c(F)c3)nc12 | i
COc1ccc(-c2nnc(-c3ccc(OC)c(S(=O)(=O)N4CCCCCC4)c3)o2)cc1OC | i
CCCn1c(=O)c2ccc(C(=O)NC(C)CC)cc2n2c(=O)n(CC(=O)c3ccc(C)cc3C)nc12 (configuration not stated) | i
COCCN1C(=O)c2ccc(-c3ccccc3)n2CC1(C)C(=O)NC1CCCCCC1 (configuration not stated) | i
C(#Cc1nc2ncccc2nc1OCCN1CCCC1)c1ccccc1 | i
O=C(NC1CCCC1)N1CCCC(C(=O)N2CCC(c3nc4ncccc4[nH]3)C2)C1 (configuration not stated) | i
CCCn1c(=O)c2ccc(C(=O)NC(C)C)cc2n2c(=O)n(CC(=O)Nc3ccc(C)cc3C)nc12 | i
CC(Oc1cc(-n2cnc3ccc(CN4CCN(C)CC4)cc32)sc1C(N)=O)c1ccccc1C(F)(F)F (configuration not stated) | +
Nc1nc(NC2CC2)cc(-c2cccc(Cl)c2Cl)n1 | +
Cc1ccc(CNC(=O)CCc2nnc3n(CCc4ccccc4)c(=O)c4ccccc4n23)cc1 | i
CC1(C(=O)NC2CCCCC2)Cn2c(c(-n3cccc3)c3ccccc32)C(=O)N1Cc1ccco1 (configuration not stated) | i
COc1ccc(S(=O)(=O)NCC2Cn3cccc3C(=O)N2Cc2ccccc2)cc1 (configuration not stated) | i
SMILES | Methyltransferases
Cc1ccccc1CN1C(=O)c2cc3sccc3n2CC1(C)C(=O)NC1CCCCC1 (configuration not stated) | i
Cc1cccc2c1cnn2C(=O)CCC(=O)N1CCN(C2CCCCC2)CC1 | i
COc1ccc(OC)c(NS(=O)(=O)c2ccc3c(c2)NC(=O)C(C)C(=O)N3)c1 (configuration not stated) | i
Cc1nc(Nc2ncc(C(=O)Nc3c(C)cccc3Cl)s2)cc(N2CCN(CCO)CC2)n1 | +
CN(Cc1ccccc1)C(=O)CN(C)S(=O)(=O)c1ccc2[nH]c3c(c2c1)CCCC3 | i
Cc1cccc(NC(=O)Cn2c(=O)oc3cc(S(=O)(=O)NCc4ccccc4)ccc32)c1 | i
CC(C)c1nc2c(NC(=O)Nc3cccc(Cl)c3)cccn2n1 | i
COc1cc(Nc2ncc3c(n2)-c2ccc(Cl)cc2C(c2c(F)cccc2OC)=NC3)ccc1C(=O)O | +!
COCCCN1C(=O)c2cc3c(OC)ccc(OC)c3n2CC1(C)C(=O)NC1CCCCC1 (configuration not stated) | +
Fc1ccc(-c2nnn3c2nc(N2CCCC2)c2ccccc23)cc1 | i
Nc1cccc(-c2cc3c(Oc4cccc(O)c4)ncnc3[nH]2)c1 | +
C=Cc1ccc(Cn2nc3n(C(C)C)c(=O)c4ccc(C(=O)NC(C)CC)cc4n3c2=O)cc1 (configuration not stated) | i
C=CC(=O)Nc1cccc(Nc2nc(Nc3ccc(OCCOC)cc3)ncc2F)c1 | +
Cc1ccc(Cl)cc1NC(=O)CSc1nnc2[nH]c(=O)c(C)nn12 | i
CC1(C(=O)NCc2ccccc2)Cn2cnc(C(=O)NCCc3cccs3)c2C(=O)N1C1CC1 (configuration not stated) | i
COCCNC(=O)c1ccc2c(=O)nc3c(-c4cccc(F)c4)n[nH]n3c2c1 | i
O=C(c1cccc([N+](=O)[O-])c1)N1CCc2c(c3ccccc3n2CC2CC2)C1 | i
Cc1ccc(NC(=O)N2Cc3c(sc4c3CCCC4)-n3cccc3C2c2ccccc2)cc1F (configuration not stated) | i
CC1(C(=O)NC2CCCCCC2)Cn2c(cc3sccc32)C(=O)N1Cc1ccco1 (configuration not stated) | i
CCOC(=O)Nc1ccc(NCc2ccc(F)cc2)nc1N | +
O=C(CCc1nnc2n(Cc3ccc(F)cc3)c(=O)c3ccccc3n12)Nc1cccc(Cl)c1 | i
O=C1CN(Cc2ccccc2Cl)S(=O)(=O)c2ccccc2N1Cc1ccc(F)cc1 | i
OC[C@H](Cc1ccccc1)Nc1nc(Oc2ccc3c(c2)CCC3)nc2c1ncn2Cc1ccc(-c2ccccc2)cc1 | +
CC1(C)CC[C@]2(C(=O)O)CC[C@]3(C)C(=CCC4[C@@]5(C)C[C@@H](O)[C@H](O)C(C)(C)C5CC[C@]43C)[C@@H]2[C@@H]1O (some centres not stated) | i
COc1cccc(C(=O)Cn2nc3n(CCc4ccccc4)c(=O)c4ccccc4n3c2=O)c1 | i
SMILES | Methyltransferases
CCN(CC)CCCNC(=O)c1cc2n(n1)CC(C)(C(=O)NC1CCCCCC1)N(C)C2=O (configuration not stated) | i
O=C(c1ccc(C2CCCNC2)cc1)N1CCCN(c2ccc(F)cc2)CC1 (configuration not stated) | i
CCCn1c(=O)c2ccc(C(=O)NCC(C)C)cc2n2c(=O)n(CC(=O)Nc3ccc(C)cc3C)nc12 | i
CCCNC(=O)N1Cc2c(sc3c2CCCC3)-n2cccc2C1c1cccs1 (configuration not stated) | i
COc1cc(/C=C/C(=O)O[C@@H]2C[C@@](O)(C(=O)O)C[C@@H](O)[C@@H]2O)ccc1O | i
COc1c2c(c(C)c3c1C(=O)OC3)O[C@@]1(C)C[C@@H](OC(C)=O)[C@]34O[C@](OC)(CC[C@]3(C)[C@H]1C2)OC4(C)C | +
Cc1ccc(CNC(=O)C2(C)Cn3cnc(C(=O)Nc4ccc(Cl)cc4F)c3C(=O)N2C2CC2)cc1 (configuration not stated) | i
COc1ccc(OC)c2c1cc1n2CC(C)(C(=O)NC2CCCCC2)N(Cc2ccc(F)cc2)C1=O (configuration not stated) | i
C=C1C(OC2OC(CO)C(O)C(O)C2O)CC2C(C)(C)C(O)CCC2(C)C1CC/C(C)=C\COC(=O)CC(=O)O (configuration not stated) | +
